TrxR1 substrate: qHTS Assay for Substrates of Mammalian Selenoprotein Thioredoxin Reductase 1 (TrxR1): qHTS. Thioredoxin reductase 1, cytoplasmic (Rattus norvegicus), O89049. Potency, µM (top dose mostly 114 µM), without a hit: at the highest dose activity change, negative = substrate turnover. purified TrxR1 substrate turnover, NADPH consumption readout. hit rate 0.01% among 390,000; also: nearly all actives have a fitted effect of over 50% in size
Target sequence (O89049 whole entry, looked up): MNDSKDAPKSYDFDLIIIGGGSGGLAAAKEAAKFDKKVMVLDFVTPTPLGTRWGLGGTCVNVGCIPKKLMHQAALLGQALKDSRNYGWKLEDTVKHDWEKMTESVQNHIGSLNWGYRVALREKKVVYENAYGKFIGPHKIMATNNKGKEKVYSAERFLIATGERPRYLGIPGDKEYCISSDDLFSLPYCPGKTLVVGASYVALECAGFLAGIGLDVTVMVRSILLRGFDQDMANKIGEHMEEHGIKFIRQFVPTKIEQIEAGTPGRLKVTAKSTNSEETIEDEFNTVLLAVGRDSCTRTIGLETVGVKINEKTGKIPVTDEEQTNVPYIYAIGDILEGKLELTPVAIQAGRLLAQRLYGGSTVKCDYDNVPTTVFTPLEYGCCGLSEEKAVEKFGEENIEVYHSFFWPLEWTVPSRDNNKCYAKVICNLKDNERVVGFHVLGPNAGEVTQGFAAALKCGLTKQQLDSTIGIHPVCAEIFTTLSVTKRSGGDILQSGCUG
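Rat TrxR1, dispensed at 90 nM, was prereduced with 400 uM NADPH (final) for 5 min at ~22 deg C, then incubated with compound 15 min before 400 uM selenite. A first-read NADPH fluorescence drop versus no-compound background flagged substrates.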
GLS inh: qHTS for Inhibitors of Glutaminase (GLS) | Glutaminase kidney isoform, mitochondrial (Homo sapiens), O94925 | GLS enzymatic activity, qHTS titration | Potency, µM (doses to about 45.5 µM), inactives show at the highest dose activity change, negative = inhibition, actives largely listed as inhibitors | hit rate 0.21% among 410,000 | AID 624170, 2012
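hKGA; 45 mM KH2PO4 pH 8.2 + 0.02% Tween-20; cpd via pin tool; 1 mM Gln soln; GluOx/HRP/Amplex Red; RT 30 min; fluor. t0 & final.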
TrxR1 inh: qHTS Assay for Inhibitors of Mammalian Selenoprotein Thioredoxin Reductase 1 (TrxR1): qHTS | Thioredoxin reductase 1, cytoplasmic (Rattus norvegicus), O89049 | recombinant rTrxR1, NADPH fluorescence consumption, selenite substrate | Potency, µM (highest dose often 114 µM), for the others: top-dose activity change, negative = inhibition, hits mostly inhibitors | hit rate 1% among 390,000 | AID 588453, 2011; also: nearly all actives have a fitted effect of over 65% in size
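Rat TrxR1 (90 nM in the dispensed reagent) was pre-reduced with 400 uM NADPH for 5 min at room temperature, then incubated with compound for 15 min. After 400 uM selenite was added, NADPH fluorescence (Ex 340/Em 450 nm) was followed for 8 min.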
mIDH1 inhibitor: qHTS for Inhibitors of mutant isocitrate dehydrogenase 1 (IDH1): qHTS; hit rate 0.093% among 390,000; IDH1-R132H enzyme, NADPH consumption, diaphorase/resazurin fluorescence; Potency, µM (titrated, usually from 76.6 µM), for inactives: at the top dose activity change, negative = inhibition, actives largely listed as inhibitors; Isocitrate dehydrogenase [NADP] cytoplasmic (Homo sapiens), O75874; also: nearly all actives have a fitted effect of over 65% in size
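IDH1-R132H (0.5 ug/mL dispensed) in pH 7.5 Tris buffer was preincubated 30 min with compound, then given a substrate mix of 0.016 mM NADPH and 2 mM alpha-KG for 80 min at room temperature; remaining NADPH was read by diaphorase/resazurin fluorescence.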
An asterisk follows results filed as active; u = inconclusive; x = no result given; [ ] = another dose, or the depositor's remark. Rows were chosen to be rich in hits. Some 1.2% of all compounds tested hit in one or more screens of this group. Calls follow the shape of the dose curve; as a rule, active = well fitted curve in the direction sought with a large enough effect; inconclusive = small, poorly fitted or top-dose-only effect, or another doubt; inactive = no such curve, though single readings can be large; an effect the other way counts as inactive or inconclusive. % is scaled to controls: 0 for no effect and ±100 for the full control effect; potency is read from the fitted curve at half-maximal effect.

SMILES	TrxR1 substrate	GLS inh	TrxR1 inh	mIDH1 inhibitor
CC(C)(C)c1ccc(C(=O)C[n+]2cccc(Br)c2)cc1	8%	x	22%	x
C#CCOCCOCCOCCNc1nc(N2CCN(C(=O)[C@H](CCCCN)n3cc(C(N)CC(C)C)nn3)CC2)nc(N2CCN(C(=O)[C@H](CCC(=O)O)n3cc(C(N)[C@H](C)CC)nn3)CC2)n1 (stereo partly drawn)	10%	1%	18µM*	15%
Cc1ccc(C(=O)/C=C/c2ccc(-c3ccc(C)cc3)o2)cc1	-9%	-10%	18µM*	0%
COCCCn1c(CCC(=O)O)ccc1-c1cccs1	65%[57.1 µM]	11%	u	-1%
O=C(CSc1ccc(-c2ccco2)nn1)c1ccc(F)cc1	-4%	-1%	8.9µM*	9%
CCOC(=O)c1c(-c2ccc(OC)cc2)oc2ccc(OCc3ccccc3C)cc12	345%	-7%	60%	0%
O=C(CCCCCn1c(=O)[nH]c2ccccc2c1=O)NCc1ccccc1	-3%[57.1 µM]	8.9µM*	9%[57.1 µM]	-5%
CCOc1ccc(C(=O)CCN2CCCCCC2)cc1	1%	17%	0.25µM*	1%
COc1ccccc1N1CCN(C(c2ccc(N(C)C)cc2)c2nnnn2CCc2ccccc2)CC1 (stereo not drawn)	-5%	46%	3.2µM*	3%
CCOc1ccccc1NC(=O)CN1C(=O)COc2ccc(S(=O)(=O)Nc3ccccc3)cc21	-6%	-2%	23%	-7%
CNc1ccc(Br)cc(C(=O)/C=C/c2ccc(OC)cc2OC)c1=O	-10%	4%	14µM*	11%
O=C(c1ccccc1)N1CCCCC(Cl)C1=O (stereo not drawn)	0%	-10%	35%	-8%
Nc1ccc2c(c1)C/C(=C/c1ccco1)C2=O	-5%	7%	56µM*	1%
Oc1c(CN2CCOCC2)cc(CN2CCOCC2)cc1CN1CCOCC1	11%[57.1 µM]	26%	12%[57.1 µM]	3%
CN(Cc1ccccc1)/[N+]([O-])=N/Oc1ccc([N+](=O)[O-])cc1[N+](=O)[O-]	-4%	x	2.8µM*	x
COc1cc2c(ccc3cc(OC)c(OC)c(O)c32)cc1O	5%	7.9µM*	-7%	-2%
COc1cc(C2Oc3cc(C4Oc5cc(O)cc(O)c5C(=O)C4O)ccc3OC2CO)ccc1O (stereo not drawn)	0%	17%	-4%	-8%
CCC(C)(C)OC(=O)N[C@@H](Cc1c[nH]c2ccccc12)C(=O)N[C@@H](CCSC)C(=O)N[C@@H](CC(=O)O)C(=O)N[C@@H](Cc1ccccc1)C(N)=O	x	-16%	x	x
COc1cc2c(C(=O)NCc3ccc(C)o3)cn(CC(C)C)c(=O)c2cc1OC	-9%	7%	20µM*	2%
CCOC1=C2[C@H](c3ccccc3)N(S(=O)(=O)c3ccc(C)cc3)C(C(C)(C)C)[C@H]2C(C#N)(C#N)C(C#N)(C#N)C1 (stereo partly drawn)	x	2.2µM*	x	x
CC(C)c1ccc(N=c2c([N+](=O)[O-])nn(-c3ccc4c(c3)OCCO4)n2O)cc1	-2%	11µM*	3%	4%
CCOC(=O)c1cnc2c(Cl)cc(Cl)cc2c1NCCCN1CCOCC1	5%	-3%	16µM*	5%
O=C(CCS(=O)(=O)c1ccccc1)N(CCCN1CCOCC1)c1nc2c(F)cccc2s1	-10%	6%	3.2µM*	-1%
COc1cc2c(cc1O)CCN[C@@]21CS[C@H]2c3c(OC(C)=O)c(C)c4c(c3C(COC1=O)N1C2C2c3c(cc(C)c(OC)c3O)CC([C@@H]1O)N2C)OCO4 (stereo partly drawn)	x	22µM*	x	x
Cc1c(C)c2ccc(OCC(=O)NC(Cc3c[nH]c4ccc(O)cc34)C(=O)O)c(C)c2oc1=O (stereo not drawn)	1%	11µM*	-12%	-9%
SMILES	TrxR1 substrate	GLS inh	TrxR1 inh	mIDH1 inhibitor
CC(=O)c1ccc(N(C(=O)Cn2nnc3ccccc32)C(C(=O)NC2CCCCC2)c2cn(C)nc2C)cc1 (stereo not drawn)	3%	2%	18%	0%
O=C(NC1CCCC1)C(c1ccc(F)cc1)N(Cc1ccccc1Cl)C(=O)CCl (stereo not drawn)	-1%	10%	32µM*	-7%
COCCN(C(=O)CCl)C(C(=O)NC1CCCCC1)c1ccccc1C (stereo not drawn)	3%	12%	28µM*	-1%
O=C(O)/C=C/C(=O)Nc1ccc(N2CCOCC2)nc1N1CCOCC1	-4%	36%	16µM*	0%
CC(=O)Oc1ccc(N2C(=O)C3C4C=CC(O4)C3C2=O)cc1 (stereo not drawn)	13%	5%	5.6µM*	1%
CS(=O)(=O)c1ccc(S(=O)CC(=O)OCc2ccccc2)c([N+](=O)[O-])c1 (stereo not drawn)	6%[57.1 µM]	2%	2.8µM*	-2%
Cc1cc(CNCCN(C)C)c(C)n1-c1cc(S(=O)(=O)N2CCOCC2)ccc1N1CCCC1	27%	0%	89µM*	2%
Cc1ccc(-c2nc(CS(=O)(=O)CC(=O)N3CC(C)CC(C)C3)c(C)o2)cc1 (stereo not drawn)	0%[57.1 µM]	2%	4µM*	-13%
COc1cc(NC(=O)CSc2ccc(-c3ccco3)nn2)cc(OC)c1	2%	0%	35µM*	3%
Cc1cc(NS(=O)(=O)c2ccc(NC(=S)NC(=O)c3ccncc3)cc2)no1	-6%	6%	-16%	-5%
CCOC(=O)c1ccc(NC(=O)c2csnn2)cc1	1%	0%	18%	12%
NNC(=O)c1ccc(C(=O)N(c2ccccc2)c2ccccc2)cc1	-4%	x	-6%	x
CCCCN(C(=O)Cn1ncc(Cl)c(Cl)c1=O)c1c(N)n(CC(C)C)c(=O)[nH]c1=O	-12%	34%	56µM*	-5%
Cc1cc(C(=O)NNC(=O)/C=C/c2ccco2)c(C)o1	4%	10µM*	2.8µM*	0%
COc1ccc(CCC(=O)O)cc1	5%	x	5%	x
CN(C)c1ccc(/C=C/c2ccnc3ccc(Br)cc23)cc1	-6%	x	-8%	x
CC(C)(C)c1ccc(O)c(O)c1	12%	u	22µM*	0%
C=C1C(=O)C23C(O)C1CCC2C12CCCC(C)(COC(C)=O)C1C(O)C3(O)OC2 (stereo not drawn)	-7%	17%	7.1µM*	3%
O=C(COC(=O)c1ccc([N+](=O)[O-])o1)Nc1cccc2ccccc12	-1%	10%	20µM*	3%
O=C(Nc1cccc2ccccc12)c1cnn2c1NC(=C1CC1)C=C2C(F)F	2%	x	16%	x
Cc1ccc(-c2nc(CS(=O)(=O)CC(=O)N3CCN(c4cccc(C)c4C)CC3)c(C)o2)cc1	0%	7%	23%	10%
CC(=O)c1cccc(N(C(=O)Cn2nnc3ccccc32)C(C(=O)NC2CCCCC2)c2cn(C)nc2C)c1 (stereo not drawn)	6%	7.9µM*	18%	3%
O=C1CC(N2CCN(C3CC(=O)N(CCc4ccccc4)C3=O)CC2)C(=O)N1CCc1ccccc1 (stereo not drawn)	-1%	-7%	10%	1%
NS(=O)(=O)c1ccc(NC(=O)/C=C/c2ccco2)cc1	-14%	-3%	18µM*	-19%
